Assay outcomes (PubChem)
JMJD2A Tudor inh: blocks the human JMJD2A Tudor domain. AlphaScreen JMJD2A-Tudor / H3K4me3 peptide binding. Potency, µM (titrated, usually from 114 µM), actives largely listed as inhibitors. 4.4% of 390,000 active. AID 504339; also: nearly all actives have a fitted effect of over 50% in size
G9a block: blocks human histone lysine methyltransferase G9a. Q96KQ7. G9a H3K9 monomethylation, AlphaScreen, 2 h. Potency, µM (series often up to 102 µM), usual class: inhibitors. 8.8% of 350,000 active; also: nearly all actives have a fitted effect of over 75% in size
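G9a (20 nM) preincubated 15 min RT with compounds, then 500 nM biotinylated H3K9 peptide and 20 uM SAM added; 2 h RT reaction. Monomethyl-H3K9 product detected by AlphaScreen with anti-H3K9me1 antibody, streptavidin donor and anti-rabbit IgG acceptor beads.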
BAZ2B inh: inhibitors of human BAZ2B bromodomain. Potency, µM (titrated, usually from 114 µM), usual class: inhibitors. 4.4% of 360,000 active. AlphaScreen BAZ2B-H3K14Ac peptide displacement. Q9UIF8. AID 504333; also: nearly all actives have a fitted effect of over 60% in size
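Compounds, titrated to a top concentration of 110 uM, were incubated 30 min at room temperature with preformed BAZ2B/acetyl-K14 H3 peptide complex (50 nM each). Proximity signal was measured by AlphaScreen after 20 min with beads.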
PI5P4K alpha inh: blocks human PI5P4K alpha kinase activity; P48426; PI5P4Kalpha enzyme, ADP-Glo luminescence, 60 min; stronger effect = lower value; 1.2% of 330,000 active; AID 652105; max response, %; active = max response of -50% or lower; inconclusive = between -30% and -50%; inactive = -30% or higher; also: value at the top dose of about 77 µM
Target sequence (P48426 whole entry, looked up): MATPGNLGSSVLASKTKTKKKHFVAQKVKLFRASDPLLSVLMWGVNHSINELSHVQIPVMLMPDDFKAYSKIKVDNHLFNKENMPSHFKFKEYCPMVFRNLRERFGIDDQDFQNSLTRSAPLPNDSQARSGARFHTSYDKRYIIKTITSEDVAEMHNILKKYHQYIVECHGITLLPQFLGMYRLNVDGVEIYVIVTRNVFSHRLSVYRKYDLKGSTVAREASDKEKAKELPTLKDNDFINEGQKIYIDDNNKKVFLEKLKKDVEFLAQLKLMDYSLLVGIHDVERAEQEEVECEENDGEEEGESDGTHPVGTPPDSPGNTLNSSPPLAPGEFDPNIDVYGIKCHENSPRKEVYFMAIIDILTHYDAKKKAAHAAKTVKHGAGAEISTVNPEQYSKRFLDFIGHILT
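Controls without substrate or without enzyme flank wells where PI5P4Kalpha converts substrate using 5 microM ATP (final). Incubation lasts 60 minutes at room temperature; ADP formed is read by ADP-Glo luminescence.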
HP1b chromo inh: HP1-beta chromodomain-methylated histone interaction inhibition | Potency, µM (top dose mostly 114 µM), most hits filed as inhibitors | 0.56% of 390,000 active | P83916 | AlphaScreen HP1-beta / biotin-H3K9me3 peptide binding; also: nearly all actives have a fitted effect of over 70% in size
Target sequence (P83916 whole entry, looked up): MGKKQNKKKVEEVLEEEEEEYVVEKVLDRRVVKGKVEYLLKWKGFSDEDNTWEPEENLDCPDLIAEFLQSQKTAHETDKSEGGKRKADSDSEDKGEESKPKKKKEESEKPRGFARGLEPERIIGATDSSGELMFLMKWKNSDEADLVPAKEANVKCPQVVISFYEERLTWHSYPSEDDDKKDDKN
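Compound inhibition of the preformed complex between 50 nM HP1-beta and 50 nM biotinylated H3K9me3 peptide was read by AlphaScreen. Buffer was PBS pH 7.4 with 0.01% Tween-20. Incubations ran 30 min at room temperature, with 10 ug/mL donor/acceptor beads.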
PLK1 PBD block: PLK1 (human) polo-box domain binding inhibition; Plk1 PBD binding of FITC phosphopeptide, fluorescence polarization; Potency, µM, most hits filed as inhibitors; 2.8% of 360,000 active; AID 720504; also: series mostly up to about 57 µM; nearly all actives have a fitted effect of over 65% in size
Hits are given with their value; . = inactive; ? = inconclusive; / = not tested or not shown; [ ] = dose if it differs, or a comment. The list is not random: actives were taken first. Their share in the collection is about 12%. Unless noted, calls follow the shape of the dose curve; as a rule, active = well fitted curve in the direction sought with a large enough effect; inconclusive = small, poorly fitted or top-dose-only effect, or another doubt; inactive = no such curve, though single readings can be large; an effect the other way counts as inactive or inconclusive.

SMILES	JMJD2A Tudor inh	G9a block	BAZ2B inh	PI5P4K alpha inh	HP1b chromo inh	PLK1 PBD block
COc1ccc(C2Nc3ccccc3C(=O)N2NS(=O)(=O)c2ccccc2)cc1 (centres undefined)	.	.	.	.	.	.
CCOC(=O)N1CCc2c(sc(NC(=O)c3ccc(S(=O)(=O)N4CCCC4)cc3)c2C#N)C1	.	?	.	-81.9	.	.
O=C(OCC(=O)N1CCN(c2ccccc2)CC1)c1cccc([N+](=O)[O-])c1	.	?	.	.	.	.
NC(=O)[C@@H]1CCCNc2c(I)cc([N+](=O)[O-])cc2C(=O)N[C@@H](CCCN=C(N)N)C(=O)N[C@@H](CCCN=C(N)N)C(=O)N1	/	14.1µM	.	/	/	/
C=CCNC(=S)N/N=C/c1ccc(C)c([N+](=O)[O-])c1	.	.	.	.	.	.
Cc1nnc(NC(=O)CSCc2cc(=O)c3cc(Cl)ccc3[nH]2)s1	.	.	.	/	.	/
CCOc1ccccc1-c1n[nH]c(=S)o1	40µM	1.8µM	?	/	.	.
CCOC1=C/C(=C/c2c(N)n3nc(S(=O)(=O)CC)sc3nc2=O)C=CC1=O	.	35µM	.	-56	.	.
Cc1ccccc1C1CC(=O)Oc2ccc(C(C)(C)C)cc21 (centres undefined)	/	.	/	/	/	/
COc1cc(CN2CCCCC2)ccc1OCc1ccccc1	31.6µM	/	?	.	?	.
CCOC(=O)c1[nH]c(C)c(CCC(=O)NCc2ccc(CC)cc2)c1C	.	.	.	/	.	/
O=C(CNC(=O)c1cccs1)Nc1ncccc1O	.	.	56.2µM	.	.	.
COc1ccc(NC(=O)CSc2nnc(-c3ccccc3C)n2N)cc1	.	50µM	.	/	.	21µM
CCOC(=O)c1c(-c2ccc(C)o2)csc1NC(=S)NC(=O)N(C)C	?	?	45µM	/	?	?
CC(C)N(CC#CC(O)(c1ccccc1)c1ccccc1)CCO	.	.	.	.	.	.
CC(C)C[C@@H](CNCC(=O)[C@H](CC(C)C)NC(=O)c1[nH]cnc1C(=O)N[C@@H](C)CN)NC(=O)c1nc[nH]c1C(=O)N[C@@H](Cc1ccccc1)C(=O)O	.	/	/	.	.	.
O=C(O)c1ccc2c(c1)-c1nc3ccccc3n1C2=O	18µM	40µM	?	.	.	.
O=C(N/N=C/c1cc(Br)cc(Cl)c1O)c1ccc2c(c1)OCO2	?	/	/	.	.	.
CN(C)c1ccc(CN2CCC(C(N)=O)CC2)cc1	22µM	14µM	22µM	.	.	.
CCCCCn1c(=O)[nH]c2cc(C(=O)NCc3ccccn3)ccc2c1=O	?	40µM	79µM	?	.	.
O=C(O)c1c(-n2cccc2)sc2c1CCCC2	.	.	.	.	.	.
O=C1c2cccnc2C(=O)N1Cc1ccc(F)cc1S(=O)(=O)NCc1ccco1	.	.	?	.	.	.
Cc1ccc(Nc2c(-c3c[nH]c4ccccc34)nc3cc(C)ccn23)cc1	25.1µM	?	?	/	?	/
Brc1cccc(OCCN2CCOCC2)c1	5.62µM	8.91µM	50.1µM	.	?	.
CN(C)c1c(-c2ccccc2)cc(-c2ccccc2)[nH]c1=O	/	35.5µM	.	/	/	/
SMILES	JMJD2A Tudor inh	G9a block	BAZ2B inh	PI5P4K alpha inh	HP1b chromo inh	PLK1 PBD block
COc1ccc(CN(Cc2ccccc2)C(=O)COC(C)=O)cc1COc1ccc(NC(C)=O)cc1	.	/	/	/	.	/
Cc1nnc(SCC2=C(C(=O)O)N3C(=O)C(NC(=O)COc4ccccc4)C3SC2)s1 (centres undefined)	?	.[0.501 µM]	?	.	?	19µM
Cc1ccc(-c2nnn(CC(=O)N(Cc3ccccc3F)C(C(=O)NC3CCCC3)c3ccncc3)n2)o1 (centres undefined)	.	25µM	.	.	.	.
Cc1nn2c(-c3cccc(NC(=O)c4ccccc4)c3)nnc2c2ccccc12	.	.	.	/	.	/
COc1ccc(S(=O)(=O)N2CCC(N3CCCCC3)CC2)cc1	8.91µM	?	70.8µM	.	?	.
Cc1c(-c2ccccc2)n(O)c(-c2ccc(N(C)C)cc2)[n+]1[O-]	/	/	/	.	/	.
CC(=O)c1nc(N2C(=O)CC(Cc3cc(C)cc(C)c3)C2=O)sc1C (centres undefined)	.	45µM	.	.	.	.
Cc1cccc(C(=S)N2CCOCC2)n1	.	.[12.7 µM]	.	.	.	.
O=C(NC(=S)NCc1ccccc1)c1ccccc1F	.	.	.	.	.	.
COc1ccc(C(=O)n2nc(-c3ccco3)nc2NCc2cccs2)cc1	.	10µM	.	/	.	/
CCSc1nc2sc3c(c2c(=O)n1-c1ccccc1)CCN(C(C)C)C3	.	?	.	.	.	.
Fc1ccccc1-c1ccc(-c2nc3ccc(Cl)cn3c2Nc2ccc(Cl)cc2)o1	45µM	/	/	/	?	/
CC(c1ccccc1)N1CCC(CNC(=S)Nc2cccc(Cl)c2)C1 (centres undefined)	.	.	.	.	.	.
COc1c(C)cc(S(=O)(=O)NCCN2CCOCC2)c(C)c1C	.	.	?	.	.	.
CC(/C=N/n1c(-c2ccc(Cl)cc2)n[nH]c1=S)=C\c1ccco1	?	10µM	.	?	.	.
COC(=O)[C@@H](NCc1ccc(OC)c(B(O)O)c1)C(C)C	.	/	/	.	.	.
COc1cccc(/C=C2\C(=O)N(c3cccc(C)c3)C(=O)c3ccccc32)c1	.	18µM	?	.	.	2.7µM
COCCNC(=O)c1ccc2c(=O)n(CCOC)c(=O)[nH]c2c1	.	.[2.33 µM]	.	.	.	.
NN1C(=O)/C(=C2/Sc3ccccc3N2CCCS(=O)(=O)O)SC1=S	?	40µM	79µM	?	.	.
CN1CCN(C2=C(NS(=O)(=O)c3cccs3)C(=O)c3ccccc3C2=O)CC1	.	?	.	.	.	.
CC(C)Cn1c(SCc2nc3ccccc3c(=O)[nH]2)nc2ccccc2c1=O	.	.	89µM	/	.	.
CC(C)c1cc(C(=O)N/N=C/c2ccco2)n[nH]1	.	.	.	.	.	7.5µM
